# MARV entry inh: Marburg virus entry inhibition; Potency, µM (highest dose often 49.2 µM), inactives show at the highest dose activity change, negative = inhibition, most hits filed as inhibitors; 18,000 tested, 6.5% active; Marburg virus pseudotype entry/binding inhibition, cell-based; AID 720532
# Lassa entry: Lassa virus entry inhibition. Lassa virus pseudotyped entry inhibition, cell-based qHTS. Potency, µM (series often up to 49.2 µM), for the others: top-dose activity change, negative = inhibition, most hits filed as inhibitors. 18,000 tested, 4.1% active
# * = called active by the depositor; ? = inconclusive; . = no result shown; ! = not active in a repeat; [ ] = another dose, or the depositor's remark. Compounds with a hit are over-represented: about 7.1% of the library has one in this group of screens. The call rests on the fitted dose curve; tested in HEK293 cells. On the % scale 0 is the no-effect control and ±100 the full control effect; potency means the concentration at half of the fitted maximal effect.
SMILES,MARV entry inh,Lassa entry
CN(C(Cc1ccc(OS(=O)(=O)c2cccc3cnccc23)cc1)C(=O)N1CCN(c2ccccc2)CC1)S(=O)(=O)c1cccc2cnccc12 (configuration not stated),?,10µM*
CCN(CCNC(=O)[C@H]1C=C(OC)C(=O)C[C@H](c2ccccc2)[C@@H]1C)C(C)=O,-18.2%[8.59 µM],3.3%[8.59 µM]
CC(C)=CCCC(C)=CCON=C1C[C@@H](O)[C@@H](O)[C@@H]2[C@H]3C(=O)N(Cc4ccc5c(c4)OCO5)C(=O)[C@@H]3CC[C@H]12,-16.6%[8.59 µM],.
CSC[C@H]1CN(c2ccccc2)C(=O)[C@H]1CC(=O)Nc1ccc(Br)cc1,-11.2%,12.9%
COc1ccc2cc3[n+](cc2c1OC)CCc1cc2c(cc1-3)OCO2,10µM*!,11.2µM*!
CCN(CC)CCCN(c1ccccc1)C1Cc2ccccc2C1,3.55µM*,8.91µM*
CNC(=O)c1cccc(C#Cc2cncnc2Nc2ccc(OCc3cccc(F)c3)c(Cl)c2)c1,2.5µM*,.
CCCCCCCCCC[n+]1cccc([C@@H]2CCCN2C)c1,6.31µM*,?
C[C@@H]1CC2CCC[C@@H]2[C@]2(O1)C(=O)Nc1cccc(Br)c12 (some centres not stated),7.6%[8.59 µM],72.1%[8.59 µM]
COP(=S)(OC)Oc1ccc([N+](=O)[O-])cc1,11.2µM*,?
COC(=O)[C@H]1C[C@@]2(CC=C(C)C)C(=O)[C@@](CC=C(C)C)(C(=O)C(C(=O)c3ccccc3)=C2OC)C1(C)C,-31.4%[8.59 µM],-3.2%[8.59 µM]
COc1cc(/C=C\C(=O)N2CCC=CC2=O)cc(OC)c1OC,8.91µM*,?
CN1CCC(CN2c3ccccc3Sc3ccccc32)C1 (configuration not stated),10µM*,15.8µM*
CC(CCC(=O)OC[C@H]1O[C@H](C#Cc2ccccc2)C=C[C@H]1Oc1ccc(C)cc1)=NO[C@@H](C)c1cn([C@H](CO)Cc2ccccc2)nn1,8.5%[8.59 µM],.
O=C(Cc1ccc(Cl)c(Cl)c1)N1CCCCC1CN1CCCC1 (configuration not stated),7.94µM*,?
CCN(CC)CCNc1ccc(CO)c2sc3ccccc3c(=O)c12,11.2µM*,3.1%[17.8 µM]
COc1ccc(C(=O)NCC2Cc3cc(C)cc(-c4cc(C(C)=O)ccc4F)c3O2)c(OC)c1OC (configuration not stated),-22.4%,0.1%
Cc1ccccc1,-1.2%,-4.5%
COc1ccc(COCC[C@@H]2C[C@@H]3C=CCOP(=O)(O2)O3)cc1,13.1%,-28.5%
CC[C@H]1OC(=O)[C@H](C)[C@@H](O[C@H]2C[C@@](C)(OC)[C@@H](O)[C@H](C)O2)[C@H](C)[C@@H](O[C@@H]2O[C@H](C)C[C@H](N(C)C)[C@H]2O)[C@](C)(O)C[C@@H](C)CN(C)[C@H](C)[C@@H](O)[C@]1(C)O,2.82µM*,?
O[C@H]1C[C@H](c2ccccc2)N(CC2CCCCC2)C[C@H]1n1cc(C2CC2)nn1,-29.7%,-26.0%
OC1(c2ccc3c(c2)CN(Cc2nccs2)CCO3)CCN(c2ccccc2F)CC1,-8.7%,-8.0%
CC=COC(=O)N[C@@H](c1ccccc1)[C@]1(C(C)=O)CCOC1=O,6.8%[8.59 µM],24.4%[8.59 µM]
CC(=O)NC1C(OC2OC(CC(O)C3OC([N+]4=CCC(=O)NC4=O)C(O)C3O)C(O)C(O)C2NC(=O)/C=C/CCCCCCCCC(C)C)OC(CO)C(O)C1O (configuration not stated),?,-27.8%
COc1cccc(O)c1O,12.6µM*,?
SMILES,MARV entry inh,Lassa entry
CS(=O)(=O)Nc1ccccn1,28.9%,11.4%
C(=C\c1nc(-c2ccccc2)oc1Nc1ccc2ccccc2c1)/c1ccccc1,29.1%,6.5%
OC[C@H]1O[C@@H](n2cnc3c(=S)nc[nH]c32)[C@H](O)[C@@H]1O,7.94µM*,6.31µM*
CC(=O)Nc1cccc(C#Cc2cncnc2Nc2ccc(OCc3cccc(F)c3)c(Cl)c2)c1,12.5µM*,.
O=C1[C@@H]2[C@H]3[C@H](O)[C@H](O)CC(=NOC[C@@H](O)COCc4ccco4)[C@@H]3CC[C@H]2C(=O)N1Cc1ccccc1,-3.6%[8.59 µM],-1.7%[8.59 µM]
Nc1nc(Cl)c2ncn(C3OC(CO)C(O)C3O)c2n1 (configuration not stated),19.3%,5.4%
O=[S+]1([O-])N[C@@H]2Cc3ccccc3[C@@H]2Oc2cc(Br)ccc21,-15.1%,-16.4%
CN[C@@H]1CCc2[nH]c3ccc(C(N)=O)cc3c2C1,7.8%,-12.3%
CCN1C(=NCCc2ccccn2)NC(c2cccs2)C(C(=O)OC)=C1C (configuration not stated),?,0.2%[8.59 µM]
COc1cc([C@@H](NC(=O)C(F)(F)F)C2CCCCC=C2c2ccccc2)cc(OC)c1OC (some centres not stated),9.8%[8.59 µM],?
Cc1ccc2c(=O)c3ccccc3n(CCCN)c2c1C,10µM*,10µM*!
CC(=O)OC[C@H]1O[C@@H](ON=C(C)CCC(=O)OC[C@H]2O[C@H](C#Cc3ccccc3)C=C[C@H]2Oc2ccc(C)cc2)[C@H](OC(C)=O)[C@@H](OC(C)=O)[C@H]1OC(C)=O,9.2%[8.59 µM],-1.0%[8.59 µM]
C=CCNC(=O)[C@H]1C=C(OC)C(=O)C[C@H]2c3ccccc3C[C@]12C,-22.5%[8.59 µM],4.0%[8.59 µM]
COC(=O)C1=C[C@]2(c3ccccc3C[C@H](OC)[C@@H]2C)[C@H]2C=C[C@H]1C2,8.3%[8.59 µM],-22.8%[8.59 µM]
Nc1ccccc1S(=O)(=O)Nc1cccc2cccnc12,7.08µM*,17.8µM*
COC(=O)c1ccc(CN2C(=O)[C@@]3(CC(C)=CC[C@@H](C)O3)c3ccccc32)cc1,-29.1%[8.59 µM],6.8%[8.59 µM]
FC(F)(F)c1cccc(-c2nn3ncccc3c2-c2ccnc(Nc3ccc4c(c3)OCCO4)n2)c1,3.97µM*,.
COc1ccc(CNc2cc(-c3ccccc3CN(C)C)ncn2)c(OC)c1,10µM*,0.6%
Cc1ccc(CN2[C@@H](CC(C)C)COc3c(Cl)cccc3S2(=O)=O)cc1,-26.5%,-7.8%
COc1cc(OC)c(OC)cc1CN1CCCC(n2cc(C(=O)N3CCCCC3)nn2)C1 (configuration not stated),0.2%,34.9%
CN(CCCN1c2ccccc2CCc2ccccc21)CC(=O)c1ccc(Cl)cc1,7.94µM*,?
COc1ccc2c(c1)OC(C)CN(CCC(=O)NCC1OCCc3ccccc31)C2 (configuration not stated),4.8%,-3.5%
OCc1cc([C@@H](O)CNCCCCCCOCCCCc2ccccc2)ccc1O,12.6µM*,?
COc1ccccc1-c1nc(NCc2ccccc2)c2ccccc2n1,12.6µM*,14.1µM*
CC1=C(C(=O)Nc2ccc3[nH]ncc3c2)C(c2ccc(F)cc2)NC(=O)N1 (configuration not stated),7.6%,?
SMILES,MARV entry inh,Lassa entry
COc1ccc(/C=C/c2cc(O)cc(O)c2)cc1,1.4%,-3.1%
COC(=O)C1=C[C@@]2(c3ccc(F)cc3[C@@H](OC)[C@@H]2C)[C@@H]2C=C[C@H]1C2,2.1%[8.59 µM],-12.3%[8.59 µM]
O=C(/C=C/C#Cc1cccc(NS(=O)(=O)c2ccccc2)c1)NO,?,10µM*
CC(=CCO)CCO,1.8%[8.59 µM],13.9%[8.59 µM]
CC(C)NCC(O)COc1ccccc1-n1cccc1 (configuration not stated),?,3.9%
CC(=O)O[C@H]1C2[C@@H](OC(=O)Cc3ccccc3)[C@@H](C)C[C@]2(OC(C)=O)C(=O)/C(C)=C/[C@@H]2[C@H](CC[C@@]13CO3)C2(C)C (some centres not stated),?,-28.0%
O=c1c(O)c(-c2ccccc2)oc2cc(O)cc(O)c12,34.8%,12.8%
NS(=O)(=O)c1ccc(N=Nc2c(O)[nH]c3ccc(-c4cnco4)cc23)cc1,36.4%,?
COc1cc(C2c3cc4c(cc3C(OC3OC5COC(C)O[C@@H]5C(O)C3O)C3COC(=O)C23)OCO4)cc(OC)c1O (some centres not stated),1.12µM*,?

# Screens (PubChem BioAssay)
